# Data taken from PubChem BioAssay (EPA / NIEHS).
# Where “and” joins values, the source holds several entries; their conditions need not be identical. Equal values may be shown once. Inconclusive results are not listed. Where a structure was tested more than once in an assay, its records may differ in their call. Calls of active or inactive are those of the source. How the source made its calls, unless noted: active means hit-call score of the fitted dose curve at least 0.9, where 1 is the maximum; inactive means score below 0.9.
# What was measured:
# [1] = BSK_BT_PBMCCytotoxicity: PBMC Cytotoxicity Assessment in the BioMAP Diversity Plus: BT Assay (AID 2284225); conditions: primary human B cells with PBMC;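 further: PBMC viability measured by Alamar Blue dye reduction fluorescence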
# Summary of the method: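 75,000 cells/well; cpd 1 h → SEB + TSST-1 (20 ng/mL final each) → 90 h → Alamar Blue 6 h → fluor. 546/580 nm. DMSO = neg. control/baseline.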
# [2] = read-out: Secreted IgG (sIgG), gene 3500; assay: BSK_BT_sIgG: BioMAP Diversity Plus: BT Assay for Secreted IgG (sIgG) Biomarker Activity (AID 2284226); conditions: primary human B cells with PBMC
# Summary of the method: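 Secreted IgG from a human primary B cell–PBMC co-culture was measured by ELISA 24 hours after dosing, with DMSO defining baseline activity.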
# [3] = BSK_BT_Bcell_Proliferation: Viability Assessment in the BioMAP Diversity Plus: BT Assay for B cell Proliferation (AID 2284227); conditions: primary human B cells with PBMC
# Summary of the method: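 Human B cells co-cultured with PBMC were dosed with test chemicals and relative cell number was quantified by SRB staining at 72 h. Cells were fixed in 10% TCA, stained with 0.1% SRB and read at 560 nm. Activity was fitted in the positive direction against DMSO.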
# [4] = read-out: Interleukin 6 (IL6), IL6 (gene 3569); assay: BSK_BT_xIL6: BioMAP Diversity Plus: BT Assay for Interleukin 6 (IL6) Biomarker Activity (AID 2284228); conditions: primary human B cells with PBMC
# Summary of the method: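 Chemical added to human B cell/PBMC co-culture → 24 h → supernatant IL-6 by Luminex xMAP → fit vs DMSO baseline, upward direction.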
# [5] = read-out: Interleukin 17A (IL17A), IL17A (gene 3605); assay: BSK_BT_xIL17A: BioMAP Diversity Plus: BT Assay for Interleukin 17A (IL17A) Biomarker Activity (AID 2284229); conditions: primary human B cells with PBMC
# Summary of the method: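 Chemicals were added to a human B cell and PBMC co-culture. After 24 h, secreted IL-17A was measured with Luminex xMAP. Curves were fitted in the positive direction, with DMSO wells as baseline.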
# [6] = read-out: Tumor necrosis factor (Homo sapiens) (UniProt P01375); assay: BSK_BT_xTNFa: BioMAP Diversity Plus: BT Assay for Tumor necrosis factor alpha (TNF-alpha) Biomarker Activity (AID 2284230); conditions: primary human B cells with PBMC
# Summary of the method: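 B cells with PBMC in co-culture, dosed and sampled at 24 h; secreted TNF-alpha measured by Luminex xMAP bead assay. Activity fitted in the gain direction against DMSO as negative control and baseline.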
# [7] = read-out: Vascular cell adhesion molecule 1 (VCAM1), VCAM1 (gene 7412); assay: BSK_MyoF_VCAM1: BioMAP Diversity Plus: MyoF Assay for Vascular cell adhesion molecule 1 (VCAM1) Biomarker Activity (AID 2284231); conditions: primary human lung fibroblasts
# Summary of the method: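 Steps: fibroblasts from human lung exposed to compound; biomarker quantified by ELISA at 24 h; values analysed for upward change over the DMSO baseline.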
# [8] = CCTE_Mundy_HCI_Cortical_Synap_Neur_Matur_NeuriteSpotCountPerNeuron: CCTE's Synaptogenesis and Neurite Maturation Assay in rat cortical cells for Neurite Spot Count per Neuron Count, Mundy Lab (AID 2284215)
# Summary of the method: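 Synapse density is scored as synaptophysin spots along neurites per neuron in fixed rat cortical neurons, measured at DIV 12 after chemical dosing at DIV 7. DMSO is the negative control and activity baseline.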
# [9] = CCTE_Mundy_HCI_Cortical_Synap_Neur_Matur_SynapseCount: CCTE's Synaptogenesis and Neurite Maturation Assay in rat cortical cells for Synapse Count, Mundy Lab (AID 2284218)
# Summary of the method: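 Synapse count per neuron is measured in rat cortical neurons exposed to chemicals between DIV 7 and DIV 12, with glial growth arrested by AraC at DIV 5. Synaptophysin and MAP2 staining is imaged automatically; activity is fitted relative to DMSO.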
# [10] = CCTE_Mundy_HCI_hN2_NOG_NeuriteCount: CCTE's Neurite Outgrowth Assay in human hN2 cells for Neurite Count, Mundy Lab (AID 2284219; active means hit-call score of the fitted dose curve at least 0.9, where 1 is the maximum)
# Summary of the method: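 In this morphology assay, hNP1-derived neurons received test chemical 2 h post-plating and were fixed two days later in warm paraformaldehyde/sucrose containing Hoechst 33342. Neurites, labelled by rabbit anti-βIII-tubulin (1:800) and Alexa Fluor-488 (1:500), were counted automatically.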
# [11] = CCTE_Mundy_HCI_hN2_NOG_NeuriteLength: CCTE's Neurite Outgrowth Assay in human hN2 cells for Neurite Length, Mundy Lab (AID 2284220; active means hit-call score of the fitted dose curve at least 0.9, where 1 is the maximum)
# Summary of the method: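 Read-out is neurite length from high-content imaging of βIII-tubulin/Alexa Fluor-488-labelled neurons, referenced to DMSO controls.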
# [12] = CCTE_Mundy_HCI_hN2_NOG_NeuronCount: CCTE's Neurite Outgrowth Assay in human hN2 cells for Neuron Count, Mundy Lab (AID 2284221; active means hit-call score of the fitted dose curve at least 0.9, where 1 is the maximum)
# Summary of the method: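 Read-out is the number of betaIII-tubulin-positive neurons imaged by automated high-content analysis, with DMSO as negative control.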
# [13] = CCTE_Mundy_HCI_Cortical_Synap_Neur_Matur_CellBodySpotCount: CCTE's Synaptogenesis and Neurite Maturation Assay in rat cortical cells for Cell Body Spot Count, Mundy Lab (AID 2284223)
# Summary of the method: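 Synapse number at neuronal cell bodies was quantified as synaptophysin puncta per neuron in rat cortical cultures exposed from DIV 7 to DIV 12. Values were normalised to DMSO.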
# [14] = CCTE_Mundy_HCI_hNP1_Pro_ResponderAvgInten: CCTE's Proliferation Assay in human neuroprogenitor cells, Mundy Lab (AID 2284224; active means hit-call score of the fitted dose curve at least 0.9, where 1 is the maximum;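 further: human neural progenitor cells hNP1 derived from WA09 embryonic stem cells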)
# Summary of the method: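 Proliferation read as average intensity of BrdU-positive cells, imaged at 26.25 h post-dosing: chemical exposure started after 40–44 h culture, BrdU during final 4 h, paraformaldehyde fixation. Positive-direction fit relative to DMSO.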
# [15] = UKN4_HCS_LUHMES_cell_viability: Viability Assessment in the University of Konstanz (UKN) Leist Lab Neurite Outgrowth Assay in human LUHMES cells (UKN4) (AID 2284232)
# Summary of the method: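 Human dopaminergic-model LUHMES neurons were exposed to chemicals for 24 h after a 2-day differentiation. Viability was scored by imaging Hoechst H-33342 staining, with activity fitted in both directions relative to DMSO controls.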
# [16] = UKN2_HCS_IMR90_cell_viability: Viability Assessment in the University of Konstanz (UKN) Leist Lab Neural Crest Cell Migration Assay in human induced IMR90 Pluripotent Stem Cells (UKN2) (AID 2284233);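 further: viability of neural crest cells differentiated from IMR90 iPSC measured by calcein-AM fluorescence imaging; cells exposed to compound for 24 h after a 24 h migration phase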
# Summary of the method: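 Neural crest cells derived from IMR90 iPSC migrate into a stopper-free zone for 24 h in EGF/FGF medium, then are exposed to compound for 24 h. Viability assessed by calcein-AM and Hoechst staining with high-content imaging, fitted bidirectionally versus DMSO.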
# [17] = CCTE_Mundy_HCI_Cortical_Synap_Neur_Matur_NeuriteCount: CCTE's Synaptogenesis and Neurite Maturation Assay in rat cortical cells for Neurite Count, Mundy Lab (AID 2284222)
# Summary of the method: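 Rat primary cortical cells; AraC added at DIV 5, chemicals dosed with media change at DIV 7 through DIV 12. MAP2/synaptophysin/Hoechst immunostaining, high-content imaging of neurite number; fitted relative to DMSO.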
# [18] = TAMU_PeakParms_SingleDonor1434_Chronotropy: Texas A&M University (TAMU) 1.5-hr Human Induced Pluripotent Stem Cell (iPSC)-derived Cardiomyocytes Calcium (Ca+2) Flux Assay for Cardiotoxicity: Chronotropy (changes in peak frequency) (AID 2284217); conditions: actives raise or lower the signal
# Summary of the method: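 iPSC-derived cardiomyocytes (single donor 1434) dosed at 0.2, 1, 10 and 100 uM in 0.5% DMSO for 1.5 h at 37C; Ca2+ dye fluorescence gave average beat frequency. Zero-beat points removed; bidirectional fit versus DMSO, POD as EC05.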
# [19] = TAMU_HCS_1.5hr_SingleDonor1434_Cytotoxicity: Cytotoxicity Assessment using High-content Screening (HCS) Fluorescent Imaging for the Texas A&M University (TAMU) 1.5-hr Human Induced Pluripotent Stem Cell (iPSC)-derived Cardiotoxicity Assay (AID 2284234; active means hit-call score of the fitted dose curve at least 0.9, where 1 is the maximum)
# Summary of the method: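 Human iPSC-derived cardiomyocytes dosed at 0.2, 1, 10, 100 uM final (0.5% DMSO) for 90 min at 37 C. Hoechst 33342-stained nuclei counted by 10x high-content imaging; POD is EC10, a 10% drop in total cell count versus DMSO.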
# [20] = TAMU_PeakParms_SingleDonor1434_QT: Texas A&M University (TAMU) 1.5-hr Human Induced Pluripotent Stem Cell (iPSC)-derived Cardiomyocytes Calcium (Ca+2) Flux Assay for Cardiotoxicity: QT (decay-rise ratio) (AID 2284235; active means hit-call score of the fitted dose curve at least 0.9, where 1 is the maximum)
# Summary of the method: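 iPSC-derived cardiomyocytes (single donor 1434) dosed at 0.2, 1, 10, 100 uM final in 0.5% DMSO, 90 min at 37C. Ca2+ flux fluorescence decay/rise ratio; EC05 (5% increase versus DMSO) as POD, excluding beat-arrest and severe-notch data.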
# Chain of Tumor necrosis factor (Homo sapiens) (P01375 whole entry, looked up): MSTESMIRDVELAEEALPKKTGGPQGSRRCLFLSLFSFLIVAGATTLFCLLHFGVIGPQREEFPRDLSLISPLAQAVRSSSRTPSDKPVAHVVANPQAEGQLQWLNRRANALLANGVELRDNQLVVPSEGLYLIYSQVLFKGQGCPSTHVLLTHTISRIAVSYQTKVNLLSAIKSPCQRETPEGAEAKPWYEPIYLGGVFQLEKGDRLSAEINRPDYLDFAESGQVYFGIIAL
compound,measurement,setting,value
O=C(O)CCC(F)(F)C(F)(F)C(F)(F)C(F)(F)C(F)(F)C(F)(F)F,AC50,[1],23.6 µM (active)
same,outcome,[1],inactive
same,AC50,[2],14 µM (active) and 36.7 µM (active)
same,outcome,[2],inactive
same,outcome,[3],inactive
same,outcome,[4],inactive
same,outcome,[5],inactive
same,AC50,[6],36.5 µM (active)
same,outcome,[6],inactive
same,outcome,[7],inactive
C=CC(=O)OCCC(F)(F)C(F)(F)C(F)(F)C(F)(F)C(F)(F)C(F)(F)C(F)(F)C(F)(F)F,outcome,[1],inactive
same,outcome,[2],inactive
same,outcome,[3],inactive
same,outcome,[4],inactive
same,outcome,[5],inactive
same,outcome,[6],inactive
same,outcome,[7],inactive
OCCN1CN(CCO)CN(CCO)C1,AC50,[1],30.2 µM (active)
same,AC50,[2],29.2 µM (active)
same,AC50,[3],38.2 µM (active)
same,AC50,[4],33.6 µM (active)
same,outcome,[5],inactive
same,AC50,[6],34.1 µM (active)
same,outcome,[7],inactive
CN(CCO)S(=O)(=O)C(F)(F)C(F)(F)C(F)(F)C(F)(F)C(F)(F)C(F)(F)C(F)(F)C(F)(F)F,outcome,[1],inactive
same,outcome,[2],inactive
same,outcome,[3],inactive
same,outcome,[4],inactive
same,outcome,[5],inactive
same,outcome,[6],inactive
same,outcome,[7],inactive
Nc1ccn([C@@H]2O[C@H](CO)[C@@H](O)C2O)c(=O)n1 (stereo partly drawn),AC50,[8],15.9 µM (active)
same,AC50,[9],16 µM (active)
same,outcome,[10],inactive
same,outcome,[11],inactive
same,AC50,[12],1.47 µM (active)
same,outcome,[13],inactive
same,AC50,[14],89.6 nM (active)
same,outcome,[15],inactive
same,outcome,[16],inactive
O=C(CC(=O)C(F)(F)C(F)(F)C(F)(F)F)c1cccs1,outcome,[14],inactive
same,AC50,[1],45 µM (active) and 39 µM (active)
same,AC50,[2],19 µM (active) and 20.1 µM (active)
same,AC50,[3],43 µM (active) and 40.8 µM (active)
same,AC50,[4],29.8 µM (active) and 22.1 µM (active)
same,AC50,[5],30 µM (active) and 24.5 µM (active)
same,AC50,[6],35.6 µM (active) and 39.6 µM (active)
same,outcome,[7],inactive
C[C@]12CC[C@@H]3c4ccc(O)cc4CC[C@H]3[C@@H]1C[C@@H](O)[C@@H]2O,outcome,[1],inactive
same,outcome,[2],inactive
same,outcome,[3],inactive
same,outcome,[4],inactive
same,outcome,[5],inactive
same,outcome,[6],inactive
same,outcome,[7],inactive
O=C(CCCN1CCC(O)(c2ccc(Cl)cc2)CC1)c1ccc(F)cc1,AC50,[8],17.8 µM (active)
same,AC50,[9],18.4 µM (active)
same,AC50,[10],37.9 µM (active)
same,AC50,[11],22.4 µM (active)
same,AC50,[12],20.3 µM (active)
same,outcome,[13],inactive
same,outcome,[15],inactive
same,outcome,[16],inactive
CC(C)c1c(C(=O)Nc2ccccc2)c(-c2ccccc2)c(-c2ccc(F)cc2)n1CC[C@@H](O)C[C@@H](O)CC(=O)O,AC50,[8],3.05 µM (active)
same,AC50,[9],3.58 µM (active)
same,AC50,[17],3.35 µM (active)
same,AC50,[13],4.68 µM (active)
same,outcome,[14],inactive
same,outcome,[16],inactive
O=C1NS(=O)(=O)c2ccccc21,outcome,[8],inactive
same,outcome,[18],inactive
same,outcome,[9],inactive
same,outcome,[10],inactive
same,outcome,[11],inactive
same,outcome,[13],inactive
same,outcome,[14],inactive
same,outcome,[19],inactive
same,outcome,[20],inactive
